Screens from PubChem.
GSTO1 inh = inhibitors of recombinant GSTO1, primary screen, counter-screen for RBBP9 inhibitor project, biochemical, fluorescence polarization; inhibition, % at 5.96 µM; activity-based probe fluorescence polarization; Glutathione S-transferase omega-1 (Homo sapiens), P78417; AID 1974, 2009; 300,000 compounds, 1.1% hits;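 active = inhibition above the campaign mean inhibition plus 3 SD, cut at about 35% in these data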
PME-1 primary = PME-1 inhibitors via competitive probe labeling, primary screen, biochemical, fluorescence polarization, FP-Rh probe, HTS; inhibition, % at 5.9 µM; AID 2130, 2009; Protein phosphatase methylesterase 1 (Homo sapiens), Q9Y570; recombinant PME-1; 320,000 compounds, 0.53% hits;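 active = inhibition above the campaign mean of all compounds plus 3 SD, cut at about 26% in these data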;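 also: competitive labeling of PME-1 active site by serine hydrolase directed probe; inhibitors block probe labeling so polarization falls and inhibition rises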
Fam108B inh = mouse Fam108B serine hydrolase inhibitors, primary screen, counter-screen for RBBP9 inhibitor project, biochemical, fluorescence polarization | recombinant Fam108B, FP-Rh probe fluorescence polarization | inhibition, % at 9.51 µM | 300,000 compounds, 0.33% hits | AID 1947, 2009;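 active = inhibition above the screen mean inhibition plus 3 SD, computed separately per campaign, cut at about 18% in these data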;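 also: inhibitors lower polarization as less probe binds the enzyme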
LYPLA1 counter = LYPLA1 inhibitors, primary screen, counter-screen for PME1 inhibitor project, biochemical, fluorescence polarization, FP-Rh probe ABPP; Acyl-protein thioesterase 1 (Homo sapiens), O75608; recombinant LYPLA1; inhibition, % at 5.9 µM; 320,000 compounds, 0.16% hits;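 active = inhibition above the mean of all tested compounds plus 3 SD, set per campaign, cut at about 14% in these data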;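 also: inhibitors block serine hydrolase probe labeling of LYPLA1 so polarization falls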
LYPLA2 counter = LYPLA2 inhibitors, primary screen, counter-screen for PME1 inhibitor project, biochemical, fluorescence polarization, FP-Rh probe ABPP; inhibition, % at 5.9 µM; Acyl-protein thioesterase 2 (Homo sapiens), O95372; recombinant LYPLA2; 320,000 compounds, 0.38% hits;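 active = inhibition above the screen-wide mean plus 3 SD, limit set per campaign, cut at about 26% in these data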
PAD4 inh = human PAD4 inhibitors, primary screen, biochemical, fluorescence polarization, 1536-well format | inhibition, % at 6.36 µM | recombinant PAD4, RCA probe fluorescence polarization | 330,000 compounds, 0.41% hits | AID 485272, 2010 | Protein-arginine deiminase type-4 (Homo sapiens), Q9UM07;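 active = percent inhibition above a cutoff equal to the mean of all tested compounds plus 3 SD, cut at about 15% in these data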
Target sequence (Q9UM07 whole entry, looked up): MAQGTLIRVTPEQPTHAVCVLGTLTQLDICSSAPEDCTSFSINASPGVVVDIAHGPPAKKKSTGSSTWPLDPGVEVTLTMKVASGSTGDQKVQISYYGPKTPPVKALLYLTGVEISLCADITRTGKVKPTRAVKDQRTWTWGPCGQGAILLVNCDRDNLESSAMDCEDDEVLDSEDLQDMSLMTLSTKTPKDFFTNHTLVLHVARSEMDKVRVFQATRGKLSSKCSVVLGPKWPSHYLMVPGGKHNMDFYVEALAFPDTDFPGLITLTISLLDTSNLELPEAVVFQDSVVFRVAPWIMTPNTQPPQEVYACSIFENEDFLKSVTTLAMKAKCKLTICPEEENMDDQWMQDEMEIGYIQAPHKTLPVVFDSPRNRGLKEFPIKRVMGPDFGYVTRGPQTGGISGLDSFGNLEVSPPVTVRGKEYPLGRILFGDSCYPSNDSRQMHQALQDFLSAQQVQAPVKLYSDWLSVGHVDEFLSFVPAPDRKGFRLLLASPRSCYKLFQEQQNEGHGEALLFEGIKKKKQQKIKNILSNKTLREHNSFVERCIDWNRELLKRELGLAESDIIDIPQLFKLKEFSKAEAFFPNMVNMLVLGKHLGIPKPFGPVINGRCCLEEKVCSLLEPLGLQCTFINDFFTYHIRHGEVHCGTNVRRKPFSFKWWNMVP
GSTO1 inh conf = GSTO1 inhibitor hit confirmation, counter-screen for RBBP9 inhibitor project, biochemical, fluorescence polarization, triplicate | shares compounds with GSTO1 inh | recombinant GSTO1, probe fluorescence polarization | inhibition, % at 5.96 µM | 2,400 compounds, 54% hits;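 active = inhibition above the primary screen's cutoff, its mean inhibition plus 3 SD, cut at about 35% in these data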;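 also: loss of polarization as inhibitors block binding of rhodamine sulfonate ester activity probe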
GSTO1 ABPP inh = inhibitors of purified human GSTO1, late-stage follow-up, biochemical, gel ABPP, SE-Rh probe, percent inhibition; shares compounds with GSTO1 inh; recombinant GSTO1, gel ABPP SE-Rh probe fluorescence; inhibition, % at 1 µM; 130 compounds, 30% hits;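 active = inhibition of the enzyme GSTO1 above about 75%, limit read from the data; inactive = inhibition below that limit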
Each line names hits and unclear results; the compound was inactive in the other large screens (follow-up assays come after a bar, where shown). This is a sample that favours compounds with a hit; in the whole collection about 1.8% have one here.

O=[N+]([O-])c1ccc(O)c2ncccc12	GSTO1 inh 45 | GSTO1 inh conf inactive
CCN1CCN(c2c(S(=O)(=O)c3ccc(C)c(C)c3)cnc3ccc(F)cc23)CC1	none
COC(C[C@@H]1O[C@H]1[C@H](O)[C@@H](C)OCc1ccccc1)OC	GSTO1 inh 40 | GSTO1 inh conf inactive
COc1ccc(Nc2ccc3c(c2)=NC2(CCCCC2)[N+]=3[O-])cc1	GSTO1 inh 54 | GSTO1 inh conf inactive
O=C(CSc1ccccn1)Nc1ccc(NC(=O)CSc2ccccn2)cc1	none
CC1=C(CC(=O)c2ccc(Cl)cc2)C(=O)c2ccccc2C1=O	GSTO1 inh 45 | GSTO1 inh conf inactive
O=C(/C=C/c1ccc(O)c(O)c1)NC(=O)c1ccccc1O	GSTO1 inh 55 | GSTO1 inh conf inactive
CCN(CC)c1ccc(N=Cc2ccc([N+](=O)[O-])o2)cc1	GSTO1 inh 73 | GSTO1 inh conf inactive
Cc1ccc(-n2[nH]c(C)c(/C=N/Nc3ccc([N+](=O)[O-])cc3[N+](=O)[O-])c2=O)cc1	none
O=C(NC1(C(F)(F)F)Oc2ccccc2O1)N1CCCC1	GSTO1 inh 48 | GSTO1 inh conf inactive
Oc1c(C=NCc2ccc(F)cc2)[nH]c2ccc(Br)c(Cl)c12	GSTO1 inh 48 | GSTO1 inh conf inactive
O=C(CNc1ccc2ccccc2c1)N/N=C/c1ccncc1	none
CCOc1ccc(N(C)c2ccc(/C=C3/SC(=S)NC3=O)cc2)cc1	none
COc1cc(C2Nc3ccc4ncccc4c3C3=C2C(=O)CCC3)cc(OC)c1O (stereo not drawn)	none
O=C1CCCN1CCCNc1ncnc2sccc12	none
Cc1ccc(CCNC(=O)C2CCN(S(=O)(=O)c3ccc4c(c3)NC(=O)CO4)CC2)cc1	none
O=C(O)C1=NN(c2ccccc2)C(=O)C1	GSTO1 inh 48 | GSTO1 inh conf inactive
COc1ccc(C(=O)CSc2nnc(-c3ccc(C)cc3)o2)cc1	none
COc1ccc(CC(=O)Nc2ccc(C(N)=O)cc2)cc1	none
CC(C)Oc1cccc(C(=O)C2CCCN(C(=O)c3cncs3)C2)c1 (stereo not drawn)	none
O=C(CCl)Nc1ccc(-c2ccccc2)cc1	GSTO1 inh 76 | GSTO1 inh conf 84
COc1ccc(NCN2C(=O)C3C4C=CC(C4)C3C2=O)cc1 (stereo not drawn)	none
CC(C)CC(=O)NC(=S)Nc1cc(C(F)(F)F)ccc1N1CCOCC1	none
CC1Cc2cc(S(=O)(=O)N3CCN(c4ccc(Cl)cc4)CC3)ccc2N1C(=O)C1CC1 (stereo not drawn)	none
O=C1CCN(Cc2ccccc2)CCN1[C@H](COc1ccccc1)c1ccccc1	GSTO1 inh 83 | GSTO1 inh conf inactive
Cc1ccc(C(=O)N2CCN(c3ccc(NC(=O)c4cccnc4)cc3)CC2)cc1	none
COc1ccc(C2CC(c3cccs3)=NN2C(=O)CCl)cc1OC (stereo not drawn)	GSTO1 inh 90 | GSTO1 inh conf 96
Cc1ccc(S(=O)(=O)c2nc(S(C)(=O)=O)sc2N2CCC3(CC2)OCCO3)cc1	GSTO1 inh 63 | GSTO1 inh conf inactive
CC(C)(C)OC(=O)N1CCC(CC2CC(c3ccccc3)=NO2)(C(=O)NCc2ccccc2)CC1 (stereo not drawn)	none
CC(C)NC(=S)NC(=O)/C=C/c1ccc(F)cc1	none
O=C1CN(C(=O)NCC(=O)N2CCCC2)c2ccccc2N1	none
O=C(CC1S/C(=N/N=C/c2ccco2)NC1=O)Nc1cccc(Cl)c1Cl (stereo not drawn)	none
CCCCOc1ccc(C(=O)Oc2cc(C)[nH]c(=O)c2[N+](=O)[O-])cc1	none
Cc1ccc(CN=Cc2[nH]c3ccc(Br)c(Cl)c3c2O)cc1	GSTO1 inh 52 | GSTO1 inh conf inactive
C=CCNC(=S)NNC(=O)c1cc(O)ccc1O	GSTO1 inh 62 | GSTO1 inh conf inactive
COc1ccccc1C(=O)Nc1ccnn1C1CCN(Cc2ccccc2OCCO)CC1	none
O=c1c2ccccc2ncn1Cc1ccc(Cl)c(Cl)c1	none
CC(=O)Oc1ccc(-c2cc3c(OC(C)=O)cc(OC(C)=O)cc3oc2=O)cc1	GSTO1 inh 44 | GSTO1 inh conf inactive
CC1=NN(c2ccc(Br)cc2)C(=O)/C1=C/c1cccs1	GSTO1 inh 45 | GSTO1 inh conf inactive
Cc1ccc(N2CCN(S(=O)(=O)c3nnc(NC(=O)c4ccco4)s3)CC2)cc1	none
C[C@H](CO)N1C[C@H](C)[C@@H](CN(C)C(=O)Nc2ccc3c(c2)OCO3)Oc2ccc(NS(=O)(=O)c3ccccc3)cc2C1=O	none (no result: GSTO1 inh, PME-1 primary, Fam108B inh, LYPLA1 counter, LYPLA2 counter)
CCOC(=O)C/C(N)=N/NC(=O)c1ccc(Cl)cc1Cl	GSTO1 inh 62 | GSTO1 inh conf inactive
Cc1cc([N+](=O)[O-])cc2c1NC(=O)C2(O)N1CCCCCC1 (stereo not drawn)	none
O=C(CCl)N1c2ccccc2CCc2ccccc21	GSTO1 inh 69 | GSTO1 inh conf 85 | GSTO1 ABPP inh inactive
O=C(N/N=C/c1ccc(O)c(O)c1O)/C(=C/c1ccc([N+](=O)[O-])cc1)NC(=O)c1ccccc1	GSTO1 inh 54 | GSTO1 inh conf inactive
CCOc1ccc(N2C(=O)CN=C2Nc2ccccc2F)cc1	none
C/C(=N\Nc1cccc([N+](=O)[O-])c1)c1cc(F)ccc1O	none
O=C(N/N=C/c1ccncc1)c1cccc(N/N=C/c2ccncc2)c1	none
Cc1ccc(NC(=O)c2sc(Cl)nc2C)c(C)c1	none
O=C1CCCC2=C1C(c1ccc(O)c(O)c1)Nc1ccc3ccccc3c12 (stereo not drawn)	GSTO1 inh 67 | GSTO1 inh conf inactive
Cc1noc(NS(=O)(=O)c2ccc(NC(=O)CSc3ncccn3)cc2)c1C	GSTO1 inh 55 | GSTO1 inh conf inactive
CSC1=NCCN1C(=O)Cc1ccc(Cl)cc1	none
CCN(CC(=O)NCc1ccc(Cl)cc1)C(=O)CSCC(=O)Nc1cccc(C)c1	GSTO1 inh 44 | GSTO1 inh conf inactive
O=C(CN1CCOCC1)N/N=C/c1c(O)ccc2ccccc12	GSTO1 inh 38 | GSTO1 inh conf inactive
N=C1SCC(=O)N1c1ccc(Cl)cc1	none
CC1=CC(C)(C)Nc2ccc(OC(=O)CN3C(=O)CCC3=O)cc21	GSTO1 inh 62 | GSTO1 inh conf inactive
